The results in this text go back to PubChem BioAssay AID463173 (ICCB-Longwood Screening Facility, Harvard Medical School, 2010).

Screen size: about 52,000 compounds; about 4,300 (8.3%) were called active. The sample holds actives, similar compounds and a random draw of the others, so the mix is not that of the screen. No stated cut-off is given here; in the data, active means survival mostly below about 52% (no sharp cut-off); inactive means mostly above about 56%.

The test relates to DeltatarO mutant. Put plainly: S. aureus survival, RN4220 and DeltatarO strains – OD600, teichoic acid synthesis inhibitors, primary screen (AID 463173). As to conditions: S. aureus RN4220 wild type/DeltatarO growth, OD600, 18 h, hits give low values, screened at 18.75 µg/mL (by protocol).
For `Cc1ccc(Cl)cc1-n1c(=O)cc(N2CCN(c3ccc(F)cc3)CC2)[nH]c1=O`, the survival is 70% (inactive).
On to `O=c1[nH]c(Nc2nc3ccccc3o2)nc2ccccc12`, for which the survival was 95% (inactive).
For the compound `Cc1cccc(C)c1-n1ncc(C(=O)NCCN2CCOCC2)c1C1CCN(C(=O)OC(C)(C)C)CC1`, the survival was 101% (inactive).
On to `COc1cc(C(CC(=O)Nc2ncccc2C)N2Cc3ccccc3C2=O)cc(OC)c1OC` (stereo not drawn), for which the survival was 79% (inactive).
As for `CC(C)c1ccc2oc(-c3cc(NC(=O)c4cccs4)ccc3Cl)nc2c1`, the figure is 16% (active).
`CCOC(=O)COc1cc(C)c(Cl)cc1C(=O)c1ccn2nc(-c3ccc(OC)cc3)cc2n1`: the survival is 92% (inactive).
As to `CCOC(=O)c1cnc2ccc(C(=O)OC)cc2c1Nc1ccc(OCc2ccccc2Cl)cc1`, the survival is 151% (inactive).
As for `CC(C)(C)OC(=O)N1CCC(c2c(C(=O)NC3CCCCC3)cnn2-c2cccc(F)c2)CC1`, the survival is 128% (inactive).
The same measure for `COc1ccccc1-c1cc(C(=O)Nc2ccccc2C(F)(F)F)no1`: 71% (inactive).
In the case of `CCc1ccc(C(=O)c2cn(CC(=O)Nc3ccc4c(c3)OCCO4)c3ccc(C)cc3c2=O)cc1`, the survival was 57% (active).
Consider `O=C(Nc1ccccc1Cl)N1CCc2ccccc2C1`, for which the survival was 91% (inactive).
The same measure for `Cc1ccccc1Cc1c(C)nc2nc(SCC(=O)NCCc3ccc(Cl)cc3)nn2c1C`: 67% (inactive).
As for `COc1ccc(C)cc1NC(=O)CC1NCCNC1=O` (stereo not drawn), the figure is 76% (active).
With `CC(=O)c1cccc(NC(=O)c2nc(-c3ccccc3)n(-c3ccccc3C)n2)c1`, the survival was 76% (inactive).
As for `CCc1ccc(-c2nc(CN3CCCC(C(=O)N4CCN(c5cc(Cl)ccc5C)CC4)C3)c(C)o2)cc1` (stereo not drawn), the figure is 70% (inactive); as for `CCOc1ccc(NS(=O)(=O)c2ccc3c(c2)CCCN3C(=O)C2CCC2)cc1`, 67% (inactive); as for `CCCOc1ccc(CNC(=O)Cn2c(=O)oc3ccccc32)cc1`, 80% (inactive).
As for `COC(=O)c1ccc2c(c1)N(CC(=O)Nc1cccc(Cl)c1C)C(=O)c1ccccc1S2`, the figure is 74% (inactive); as for `O=C(NCc1ccccc1Cl)c1ccc2c(c1)N(Cc1ccccc1)C(=O)c1ccccc1S2`, 144% (inactive).
The same measure for `Cc1ccccc1C(=O)Oc1c(Sc2ccccc2)c(C)nn1C(C)(C)C`: 21% (active).
Regarding `Cn1cnc(S(=O)(=O)N2CCC(C(=O)N3CCN(c4ccccc4F)CC3)CC2)c1`, the survival is 75% (inactive).
Regarding `COc1cccc(C2=NN(C(C)=O)C(c3cn(-c4ccccc4)nc3-c3cccs3)C2)c1` (stereo not drawn), the survival was 170% (inactive).
The same measure for `O=C(Nc1sc2c(c1C(=O)NCC1CCCO1)CCC2)c1cc(=O)c2cc(Cl)ccc2o1` (stereo not drawn): 43% (active); for `CCc1ccccc1NC(=O)Cn1nc2c3cc(F)ccc3n(Cc3cccc(C)c3)cc-2c1=O`: 84% (inactive).
On to `Cc1ccc2c(c1)-c1ncc(C(=O)c3cc(Br)ccc3O)cc1CO2`, for which the survival was 62% (inactive).
As for `Cc1ccc2nc(NCc3ccc(F)cc3)c3nncn3c2c1`, the survival is 121% (inactive).
As for `COc1cc(CNc2ccc3[nH]c(=O)[nH]c3c2)cc(Cl)c1OCc1ccc(F)cc1`, the figure is 76% (inactive).
As for `CC1CCN(S(=O)(=O)c2nnc(NC(=O)c3cccc(Cl)c3)s2)CC1`, the figure is 23% (active); as for `Cc1cc(C)c2oc(-c3cccc(NC(=O)c4ccc(-c5cccc([N+](=O)[O-])c5)o4)c3)nc2c1`, 75% (inactive).
The same measure for `CCc1ccc(-c2nn(CC(=O)NC3CCCC3)c3c2cnc2ccc(C)cc23)cc1`: 37% (active); for `Cc1cccc(C)c1NC(=O)Cn1nc(C)c2sc3ccccc3c2c1=O`: 99% (inactive); for `CCOC(=O)c1[nH]c2ccccc2c1NC(=O)c1ccccc1OCC`: 68% (inactive).
Take `C=CCc1cccc2cc(NC(C)=O)c(=O)oc12`: the survival was 76% (inactive).
The same measure for `O=C(NCc1cccnc1)C(=O)NCC(c1cccnc1)N1CCN(c2ccc(F)cc2)CC1` (stereo not drawn): 70% (inactive).
As for `Cc1ccc(NC2=C(c3ccc(C(F)(F)F)cc3)C(=O)c3ccccc32)cc1F`, the figure is 28% (active).
The same measure for `COc1ccc(C(=O)c2cn(Cc3ccc(F)cc3)c3c(F)cc(F)cc3c2=O)cc1`: 103% (inactive); for `COc1cccc(C(=O)CC2(O)C(=O)N(Cc3ccccc3)c3ccccc32)c1` (stereo not drawn): 175% (inactive); for `COc1cccc(OCCSc2nc3ccccc3n2CC(=O)N2CCCCC2)c1`: 42% (active).
Consider `CC(=O)c1ccc(NC(=O)COc2ccccc2-c2nc(-c3ccccc3)no2)cc1`, for which the survival was 48% (inactive).
Take `CCOC(=O)c1scc(-c2ccc(C)cc2)c1S(=O)(=O)Nc1cc(OC)ccc1OC`: the survival is 92% (inactive).
`CC(C)CCNC(=O)C(=O)Nc1c2c(nn1-c1ccc(Cl)cc1)CSC2`: the survival was 86% (inactive).
In the case of `CCOc1ccc(N2CC(c3nc4ccccc4n3Cc3cccc(C)c3)CC2=O)cc1` (stereo not drawn), the survival was 42% (active).
As for `O=C(CN1C(=O)COc2ccc(S(=O)(=O)N3CCCCC3)cc21)NCc1ccc(Cl)cc1`, the survival was 64% (inactive).
With `C(=N\N1CCN(c2ccccn2)CC1)/c1ccco1`, the survival is 100% (inactive).
As for `COc1ccc(OCC(=O)Nc2cc(-c3ccccc3F)nn2-c2ccccc2)cc1`, the figure is 92% (inactive); as for `CCc1ccc(C2CC(=O)c3c([nH]c(C(=O)OCC4CCCCC4)c3C)C2)cc1` (stereo not drawn), 89% (inactive).
Regarding `CCc1nnc2c(NCc3cccc(OC)c3)nc3ccccc3n12`, the survival was 89% (inactive).
Regarding `O=C(C1CCN(c2nc3ccccc3[nH]2)CC1)N1CCN(c2cccc(Cl)c2)CC1`, the survival was 8% (active).
With `CCOc1ccc(CNC(=O)c2ccc3[nH]c(C)c(C)c3c2)cc1OC`, the survival is 67% (inactive).
The same measure for `Cc1ccc(N2CCN(C(=O)c3cn(C)c4ccc(S(=O)(=O)N(C)C5CCCCC5)cc4c3=O)CC2C)cc1` (stereo not drawn): 91% (inactive); for `CC(=O)N(Cc1cccnc1)c1nc2c(C)c(C)ccc2s1`: 72% (inactive); for `COc1ccc2c(Sc3ccccc3)c(C(=O)N3CCC(C)CC3)[nH]c2c1`: 69% (inactive).
On to `CCOc1ccc(CNC(=O)C2Cc3ccccc3N2C(=O)CC)cc1OC` (stereo not drawn), for which the survival is 78% (inactive).
As for `Cc1ccc(C)c(NC(=O)Cn2cnc3c(oc4ccccc43)c2=O)c1`, the figure is 82% (inactive); as for `Cc1ccc(OCc2cc(=O)n3cc(C)sc3n2)c(C)c1`, 59% (inactive); as for `Cc1cccc(C(=O)Nc2nnc(S(=O)(=O)N(C)Cc3ccco3)s2)c1`, 25% (active).
The same measure for `N#Cc1c(NC(=O)c2cc3nc(-c4ccc(Br)cc4)cc(C(F)(F)F)n3n2)sc2c1CCCC2`: 32% (active).
The same measure for `COc1ccc(-n2c(=O)c3c4c(sc3n(Cc3ccc(F)cc3)c2=O)CCCC4)c(OC)c1`: 47% (inactive).
